Data: PubChem BioAssay (NCATS)
Records with an inconclusive call do not appear. Activity calls are given as the source filed them. The call rests on the fitted dose curve; in most records, active means well fitted inhibition curve with a large enough effect; inconclusive means small, poorly fitted or top-dose-only effect; inactive means flat fitted curve, though single readings scatter.

Tested on: Zika virus NS2B-NS3 protease
Assay: Primary screen GU AMC qHTS for Zika virus inhibitors (AID 1347154);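 further: 0% = no-inhibitor control and -100% = no-enzyme control; nearly all actives have a fitted effect of over 70% in size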
Settings: Zika NS2B-NS3 unlinked protease, AMC fluorogenic substrate; series mostly up to 54.1 µM; activity change, negative = inhibition: at the top concentration
How it was run: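 Unlinked Zika NS2B hydrophilic domain–NS3 protease complex at 25 nM in 10 mM Tris-HCl pH 8.0, 0.01% Tween 20, with an AMC peptide substrate. Fluorescence change (340/450 nm) over 15 min at room temperature, normalized to controls, fitted to 4-parameter Hill.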

| Compound | activity change, negative = inhibition | Potency |
| --- | --- | --- |
| CCOC(=O)[C@@H](N)CCC(=O)N[C@@H](CSCc1ccccc1)C(=O)N[C@@H](C(=O)OCC)c1ccccc1 | 2.48% (inactive) |  |
| CN(C)CCN(Cc1ccc(Cl)cc1)c1ccccn1 | 0.0014% (inactive) |  |
| CN1CCN2c3ncccc3Cc3ccccc3C2C1 (configuration not stated) | -5.52% (inactive) |  |
| O=C(Nc1cccc(Cl)c1)Nc1ncc(CCNc2ncnc3ccsc23)s1 | -14.3% (inactive) |  |
| C[C@@H]1CC=CC=CC=CC=C[C@@H](O[C@@H]2O[C@H](C)[C@@H](O)[C@H](N)[C@H]2O)C[C@@H]2O[C@](O)(C[C@@H](O)C[C@@H]3O[C@@H]3C=CC(=O)O1)C[C@H](O)[C@@H]2C(=O)O | 0.862% (inactive) |  |
| COc1ccc(-c2cc(=O)c3c(O)cc(O[C@@H]4O[C@H](CO[C@@H]5O[C@@H](C)[C@H](O)[C@@H](O)[C@@H]5O)[C@@H](O)[C@H](O)[C@@H]4O)cc3o2)cc1O | 6.81% (inactive) |  |
| CCOC(=O)N1c2ccc(C(F)(F)F)cc2[C@@H](N(Cc2cc(C(F)(F)F)cc(C(F)(F)F)c2)C(=O)OC)C[C@H]1CC | -1.56% (inactive) |  |
| O=C(O)C1=CC(O)C(O)[C@H](O)C1 (some centres not stated) | 3.21% (inactive) |  |
| COc1cc2ncn(-c3cc(OCc4ccccc4S(C)(=O)=O)c(C#N)s3)c2cc1OC | -4.41% (inactive) |  |
| CCCCC[C@H](O)C=C[C@H]1[C@H](O)CC(=O)[C@H]1CC=CCCCC(=O)O | -4.93% (inactive) |  |
| CCCCN(CCCC)CC(O)c1cc(Cl)cc2c1-c1ccc(Cl)cc1C2=Cc1ccc(Cl)cc1 (configuration not stated) | 11.3% (inactive) |  |
| CC(C)=CCCC(C)=CCCC(C)=CCCC(C)=CCCC(C)=CCCC(C)=CCCC(C)=CCCC(C)=CCCC(C)=CCO | 0.225% (inactive) |  |
| CCOc1ccccc1N=Nc1c(C)[nH]n(-c2nc(-c3ccccc3)cs2)c1=O | -0.557% (inactive) |  |
| CN1C(=O)C[C@H](C(=O)N[C@@H](Cc2cnc[nH]2)C(=O)N2CCC[C@@H]2C(N)=O)NC1=O | 1.52% (inactive) |  |
| CN1CC(=O)N2C(Cc3c([nH]c4ccccc34)[C@H]2c2ccc3c(c2)OCO3)C1=O (some centres not stated) | -11.5% (inactive) |  |
| CCN1C[C@H](C)n2c(c(O)c3c(=O)n(Cc4ccc(F)c(Cl)c4)nc(C(=O)NC)c32)C1=O | -11.9% (inactive) |  |
| NCc1c[nH]c(=S)n1[C@H]1CCc2c(F)cc(F)cc2C1 | 13.5% (inactive) |  |
| CCCCC(C)(C)[C@H](O)C=C[C@H]1[C@H](O)CC(=O)[C@H]1CC=CCCCC(=O)O | -3.53% (inactive) |  |
| O=C(Nc1ncc(SCCN2CCCC2)s1)[C@]1(c2ccc(S(=O)(=O)C3CC3)cc2)C[C@@H]1C1CCCCC1 | -10.1% (inactive) |  |

| Compound | activity change, negative = inhibition | Potency |
| --- | --- | --- |
| CCC(=C(CC)c1ccc(O)cc1)c1ccc(O)cc1 | -11.7% (inactive) |  |
| Cc1cccc(-c2[nH]c(C(C)(C)C)nc2-c2ccc3c(c2)OCO3)n1 | 0.608% (inactive) |  |
| Cc1ccc(C2=Nc3ccc(Cl)cc3OC2)cc1 | -13.6% (inactive) |  |
| Cc1cccc(Nc2nc(N[C@@H]3CCCC[C@H]3N)ncc2C(N)=O)c1 | 6.01% (inactive) |  |
| CCOC(=O)c1c(CSc2ccccc2)n(C)c2cc(Br)c(O)c(CN(C)C)c12 | -4.56% (inactive) |  |
| Cc1nn(Cc2ccccc2Cl)c(C)c1CN(C)CC(O)COc1ccc(Cl)cc1 (configuration not stated) | -7.99% (inactive) |  |
| C#C[C@]1(O)CC[C@H]2[C@H]3CCc4cc(OC)ccc4[C@H]3CC[C@@]21C | -6.99% (inactive) |  |
| Nc1nc(Cl)nc2c1ncn2[C@@H]1O[C@H](CO)[C@@H](O)[C@H]1F | 6.33% (inactive) |  |
| C=CC[N+]1([C@H]2C[C@H]3[C@@H]4CC[C@H]5C[C@H](O)[C@@H](N6CCOCC6)C[C@]5(C)[C@@H]4CC[C@]3(C)[C@H]2OC(C)=O)CCCC1 | 2.79% (inactive) |  |
| CC[C@H](C=C[C@@H](C)[C@H]1CC[C@H]2[C@@H]3CC=C4C[C@@H](O)CC[C@]4(C)[C@@H]3CC[C@]12C)C(C)C | -3.13% [at 25.8 µM] (inactive) |  |
| CNC1[C@H](O)C(O[C@@H]2C(O)C(O[C@H]3O[C@H]([C@@H](C)NC)CC[C@H]3N)[C@@H](N)C[C@H]2N)OC[C@]1(C)O (some centres not stated) | -4.25% (inactive) |  |
| Cc1ccc(NC(=O)c2cccc(N(C)C)c2)cc1NC(=O)c1ccc(O)cc1 |  | inactive |
| C=C[C@@H]1CN2CCC1C[C@@H]2C(O)c1ccnc2ccc(OC)cc12 (some centres not stated) | -20.6% (inactive) |  |
| N[C@@H](CC(=O)N1CCn2c(nnc2C(F)(F)F)C1)Cc1cc(F)c(F)cc1F | 4.35% (inactive) |  |
| O=c1[nH]nc(OCCCc2ccc(Cl)cc2)c(NCc2cccnc2)c1Br | 6.03% (inactive) |  |
| N#Cc1c(N(CC(=O)O)CC(=O)O)sc(C(=O)O)c1CC(=O)O | -10.5% (inactive) |  |
| CN(CC=CC#CC(C)(C)C)Cc1cccc2ccccc12 | -5.31% (inactive) |  |
| CN(C)S(=O)(=O)c1ccc2c(c1)C(=Cc1cc3c([nH]1)CCCC3)C(=O)N2 | 13% (inactive) |  |
